The text below walks through data of PubChem BioAssay (NCATS).

Inconclusive results are not listed. Unmarked numbers belong to inactive results. The source made the active and inactive calls. Calls follow the shape of the full dose curve.
Potency is read from the fitted curve at half-maximal effect.

Sequence of Cytochrome P450 1A2 (Homo sapiens) (P05177 whole entry, looked up): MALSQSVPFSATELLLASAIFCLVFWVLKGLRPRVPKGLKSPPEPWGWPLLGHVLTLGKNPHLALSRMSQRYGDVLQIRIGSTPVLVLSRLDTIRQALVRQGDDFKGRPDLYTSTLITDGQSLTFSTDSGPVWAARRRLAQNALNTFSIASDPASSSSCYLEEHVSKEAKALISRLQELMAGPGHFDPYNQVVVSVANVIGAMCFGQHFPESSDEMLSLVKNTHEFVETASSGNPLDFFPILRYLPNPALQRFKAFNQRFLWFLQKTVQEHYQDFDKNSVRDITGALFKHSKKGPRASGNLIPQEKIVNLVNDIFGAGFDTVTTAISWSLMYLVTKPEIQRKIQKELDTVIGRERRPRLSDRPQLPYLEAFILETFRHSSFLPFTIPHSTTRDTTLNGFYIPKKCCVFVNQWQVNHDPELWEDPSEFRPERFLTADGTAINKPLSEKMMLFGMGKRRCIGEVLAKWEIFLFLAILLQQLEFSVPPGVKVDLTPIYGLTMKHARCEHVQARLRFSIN

This assay concerns the target Cytochrome P450 1A2 (Homo sapiens) (UniProt P05177). Put plainly: p450-cyp1a2 (AID 410).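 As to activity change, negative = inhibition: -100% = full effect of reference inhibitor.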 Particulars: recombinant CYP1A2, luciferin-ME demethylation, luminescence; series mostly up to 57 µM; activity change, negative = inhibition: at the top concentration. The procedure, abridged:
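Luminescent demethylation readout: Luciferin-ME (100uM, equal to Km) turned over by 20nM CYP1A2 for 60 min at room temperature after NADPH regeneration addition, following 10 min compound preincubation. Normalization used 57 uM furafylline as full inhibition.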
`COc1ccc(COC2OC[C@]3(C)[C@H]4C5=C(CN3C(=O)OC(C)(C)C)[C@H](C)C(CO)C(CO)C5CC[C@@H]24)cc1` (some centres undefined): the “activity change, negative = inhibition” value was -11.3%. For the compound `CCC/C=C(\CCC)C(NS(=O)(=O)c1ccc(C(F)(F)F)cc1)c1ccc(C(=O)OC)cc1` (centres undefined), the “activity change, negative = inhibition” value is -13.6%. Take `CCC[C@@H]1C[C@@]1(CCC)C(NC(=O)c1ccccc1)c1cccc(Cl)c1` (some centres undefined): the “activity change, negative = inhibition” value is -9.7%. In the case of `CCC/C=C(\CCC)C(NC(=O)C(C)(C)C)c1ccc(C(=O)OC)cc1` (centres undefined), the “activity change, negative = inhibition” value is -14%. On to `CC1(C)C(=O)C(c2ccccc2)=C2CN3C(=O)N(CCc4ccccc4)C(=O)C3(Cc3ccc(C(F)(F)F)cc3)C=C21` (centres undefined), for which the “activity change, negative = inhibition” value is -13%. The same measure, in the same setting: then `CC(C)[C@@H](CC(=O)N[C@@H]1CCCC[C@H]1C(=O)N[C@H](CC(=O)N[C@@H](CCC(=O)O)CC(=O)O)Cc1c[nH]c2ccccc12)NC(=O)C[C@H](Cc1ccccc1)NC(=O)[C@@H]1CCCC[C@H]1N`, with -17.6%. In the case of `COC(=O)[C@@H]1C[C@H]1[C@@H](NC(=O)Oc1ccc(F)cc1)c1ccccc1`, the Potency was 3.16 µM (active). Still for that read-out and setting: then `CCc1c2c(nc3c(C(C)C)cccc13)-c1cccc(=O)n1C2`, with 0.398 µM (active). In the case of `COC(=O)[C@@]1(Cc2ccccc2)[C@@H]2C(=CC(=O)[C@H]2CC(=O)C(=O)N(C)C)CN1C(=O)c1ccccc1`, the “activity change, negative = inhibition” value was -12.1%. In the case of `CCC/C=C(\CCC)C(NS(=O)(=O)c1cccs1)c1ccc(C(=O)OC)cc1` (centres undefined), the Potency was 12.6 µM (active). Still for that read-out and setting: with `C#CCCCC(=O)Nc1ccccc1` the figure was 20 µM (active). Regarding `CC(C)C[C@@H](CC(=O)N[C@@H](CCCN)CC(=O)N[C@@H]1CCCC[C@H]1C(=O)N[C@H](CC(=O)N[C@@H](CCC(=O)O)CC(=O)O)Cc1c[nH]c2ccccc12)NC(=O)[C@@H]1CCCC[C@H]1N`, the “activity change, negative = inhibition” value was -17.9%.

Turning to `CCC/C=C(\CCC)C(NS(=O)(=O)c1cccc2cccnc12)c1ccc(-c2ccccc2)cc1` (centres undefined), the Potency is 0.794 µM (active). The same measure, in the same setting: with `CCC/C=C(\CCC)C(NC(=O)Cc1ccccc1)c1ccc(C(=O)OC)cc1` (centres undefined) the figure was 15.8 µM (active).

As for `CCCC[C@H]1C[C@@H]1[C@@H]1N(P(=O)(c2ccccc2)c2ccccc2)C[C@@](O)(c2ccccc2)CC12CC2`, the “activity change, negative = inhibition” value is -2%. For the compound `CCC/C=C(\CCC)C(NS(=O)(=O)c1ccccc1)c1ccc(C(F)(F)F)cc1` (centres undefined), the Potency was 12.6 µM (active). On the same count and under the same terms, then `CCC/C=C(\CCC)C(NS(=O)(=O)c1ccc(Cl)cc1)c1ccccc1` (centres undefined), with 12.6 µM (active). Take `CC(C)C[C@@H](CC(=O)N[C@@H](CCC(=O)O)CC(=O)O)NC(=O)[C@@H]1CCCC[C@H]1NC(=O)C[C@@H](NC(=O)C[C@H](Cc1c[nH]c2ccccc12)NC(=O)[C@@H]1CCCC[C@H]1N)C(C)C`: the “activity change, negative = inhibition” value is -16.1%. On to `COC(=O)[C@H](C)[C@@H]1C[C@@]1(C)[C@@H](NC(=O)OCc1ccccc1)c1ccccc1`, for which the Potency was 15.8 µM (active).

Take `CCC/C=C(\CCC)C(NS(=O)(=O)c1ccc(Cl)cc1)c1ccc(C(=O)OC)cc1` (centres undefined): the Potency is 3.16 µM (active). For `Cc1c2c(nc3ccccc13)-c1cccc(=O)n1C2`, the Potency is 0.1 µM (active). Take `NCCC[C@@H](CC(=O)N[C@@H]1CCNC[C@H]1C(=O)N[C@H](CC(=O)N[C@@H](CCC(=O)O)CC(=O)O)Cc1ccccc1)NC(=O)C[C@H](CO)NC(=O)[C@@H]1CCCC[C@H]1N`: the “activity change, negative = inhibition” value was -42.5%.

As for `CCC/C=C(\CCC)C(NS(=O)(=O)c1ccc(C(F)(F)F)cc1)c1ccccc1` (centres undefined), the Potency is 7.94 µM (active). In the case of `CCCC[C@@H]1C[C@H]1C(NC(=O)c1ccco1)c1ccc(Cl)cc1` (some centres undefined), the Potency was 0.794 µM (active). As to `CC(C)C[C@@H](CC(=O)N[C@@H](CCC(=O)O)CC(=O)O)NC(=O)[C@@H]1CNCC[C@H]1NC(=O)C[C@@H](NC(=O)C[C@H](Cc1c[nH]c2ccccc12)NC(=O)[C@@H]1CCCC[C@H]1N)C(C)C`, the “activity change, negative = inhibition” value was -19.3%. For `CCCC/C=C/C(NC(=O)c1ccccc1)c1ccccc1` (centres undefined), the Potency is 3.98 µM (active). On to `C[C@@H](C(=O)NCc1ccc(S(C)(=O)=O)cc1)[C@@H]1C[C@@]1(C)[C@@H](NC(=O)OCc1ccccc1)c1ccccc1`, for which the Potency was 15.8 µM (active). For `C=C(CC1([C@@H](NP(=O)(c2ccccc2)c2ccccc2)[C@H]2C[C@@H]2CCCC)CC1)c1cccc(OC)c1`, the Potency was 12.6 µM (active). For `CCC/C=C(\CCC)C(NS(=O)(=O)c1ccc(-c2ccccc2)cc1)c1ccc(C(=O)OC)cc1` (centres undefined), the Potency is 6.31 µM (active). For the compound `Cc1ccc(CNC(=O)[C@H]2C[C@@H]2[C@H](NP(=O)(c2ccccc2)c2ccccc2)c2ccccc2)c(F)c1F`, the “activity change, negative = inhibition” value is -17.4%. On the same count and under the same terms, then `COC(=O)[C@@]1(Cc2ccc(F)cc2)[C@H]2c3cc(C(=O)N(C)C)n(Cc4ccc(C)c(F)c4F)c3C[C@H]2CN1C(=O)c1ccccc1`, with -11.3%.

Take `CCC/C=C(\CCC)C(NC(=O)OCC(C)C)c1ccc(C(=O)OC)cc1` (centres undefined): the Potency is 15.8 µM (active). Take `COC(=O)[C@@]1(Cc2ccccc2)[C@H]2c3cc(C(=O)N4CCCC4)n(Cc4ccccn4)c3C[C@H]2CN1C(=O)c1ccccc1`: the “activity change, negative = inhibition” value is -15.4%. In the case of `CC(C)c1cccc2nc3c(c([Si](C)(C)C(C)(C)C)c12)Cn1c-3cccc1=O`, the Potency was 25.1 µM (active). Consider `CC(C)c1cccc2c([Si](C)(C)C)c3c(nc12)-c1cccc(=O)n1C3`, for which the Potency was 15.8 µM (active).

For `C[C@@H](C(=O)NCCc1c[nH]c2ccccc12)[C@H]1C[C@]1(C)[C@H](NC(=O)OCc1ccccc1)c1ccccc1`, the Potency is 15.8 µM (active). For `C[C@H](CO)NC(=O)[C@@H]1C[C@H]1[C@@H](NP(=O)(c1ccccc1)c1ccccc1)c1ccccc1`, the “activity change, negative = inhibition” value was -9.6%.

`CCCC[C@@H]1C[C@H]1C(NC(=O)c1cccs1)c1ccc(Cl)cc1` (some centres undefined): the Potency is 1 µM (active).

With `CCC/C=C(\CCC)C(NC(=O)c1ccc(C(F)(F)F)cc1)c1ccccc1` (centres undefined), the Potency was 25.1 µM (active).
